Assay outcomes: PubChem BioAssay, National Center for Advancing Translational Sciences (NCATS)
The list is not random: actives were taken first. Their share in the collection is about 6.3%.
RORg inh: qHTS for inhibitors of ROR gamma transcriptional activity. Drosophila S2 Gal4-RORgamma UAS-luciferase reporter, 20 h. AID 2551, 2010. Potency, µM (titrated, usually from 53.6 µM), inactives show top-dose activity change, negative = inhibition, actives largely listed as inhibitors. 310,000 tested, 5.4% active; note: % is set by controls: 0 for no effect and ±100 for the full control effect; nearly all actives have a fitted effect of over 60% in size
Target sequence (P51450 whole entry, looked up, the tested form may be a part): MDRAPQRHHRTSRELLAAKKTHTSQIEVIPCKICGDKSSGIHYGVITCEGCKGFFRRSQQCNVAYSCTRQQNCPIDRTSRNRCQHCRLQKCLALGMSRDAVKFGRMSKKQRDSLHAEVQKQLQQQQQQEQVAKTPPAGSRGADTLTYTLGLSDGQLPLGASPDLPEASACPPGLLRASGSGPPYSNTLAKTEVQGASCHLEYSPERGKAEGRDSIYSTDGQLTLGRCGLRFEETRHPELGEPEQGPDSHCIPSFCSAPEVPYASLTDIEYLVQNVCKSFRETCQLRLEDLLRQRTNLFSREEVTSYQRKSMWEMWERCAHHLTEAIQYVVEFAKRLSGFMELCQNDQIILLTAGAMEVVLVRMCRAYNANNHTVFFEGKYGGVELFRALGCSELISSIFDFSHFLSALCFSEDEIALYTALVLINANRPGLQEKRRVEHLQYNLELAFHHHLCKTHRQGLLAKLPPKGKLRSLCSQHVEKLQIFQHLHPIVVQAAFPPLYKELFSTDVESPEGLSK
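Read-out: Photinus luciferase luminescence; inhibitors lower reporter signal. Insect Schneider cells with Gal4-ROR gamma fusion under metallothionein promoter, UAS reporter; 700 uM final copper sulfate induction, 20 hr, ambient temperature.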
VP16 counter: VP16 counterscreen qHTS for inhibitors of ROR gamma transcriptional activity; 310,000 tested, 3.5% active; Potency, µM (titrated, usually from 53.6 µM), for the others: at the highest dose activity, negative = inhibition, hits mostly inhibitors; Drosophila S2 Gal4-VP16 UAS-luciferase, luminescence, 20 h; AID 2546, 2010;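 note: Gal4-VP16 expression switched on by copper sulfate through the metallothionein promoter; % is set by controls: 0 for no effect and ±100 for the full control effect; nearly all actives have a fitted effect of over 50% in size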
ATXN viability: Viability Counterscreen for Primary qHTS for Inhibitors of ATXN expression; S2 cells (HEK-293 line with an ATXN2-luciferase reporter) viability, CellTiter-Fluor protease fluorescence, 24 h; Potency, µM (titrated, usually from 56.7 µM), most hits filed as cytotoxic; 400,000 tested, 0.49% active; AID 651635, 2014; note: nearly all actives have a fitted effect of over 40% in size
HepG2 viability: qHTS for Inhibitors of TGF-b: Cytotox Counterscreen; HepG2 CAGA-GFP viability, ATP luminescence, 18 h; Potency, µM (top dose mostly 46.1 µM), for the others: top-dose activity change, negative = cytotoxicity, usual class: cytotoxic; 410,000 tested, 0.76% active
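HepG2 CAGA-GFP cells (1000/well, DMEM with 1% FBS) received compound, then TGF-beta at 500 pg/mL final, and were incubated 18 hours at 37 degrees C. Viability was read by CellTiter-Glo luminescence. Media-only wells were set as complete cell-killing and DMSO as no toxicity.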
ATXN2 expr inh: Primary qHTS for Inhibitors of ATXN expression | HEK-293 ATXN2-luciferase reporter, luminescence, 24 h | Potency, µM (top dose mostly 57 µM), for inactives: top-dose activity change, negative = inhibition, hits mostly inhibitors | 360,000 tested, 0.72% active | AID 1745845, 2022; note: % is set by controls: 0 for no effect and ±100 for the full control effect; nearly all actives have a fitted effect of over 55% in size
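qHTS (up to 57 uM final) was run with 24 h compound exposure of reporter cells at 37 °C. Each well was multiplexed: SteadyGlo luminescence measured ATXN2-luciferase expression after a fluorogenic Gly-Phe-AFC viability readout (25 uM final).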
TGFb inhibitor: qHTS for Inhibitors of TGF-b; HepG2 CAGA-GFP TGF-b/SMAD3 reporter, GFP fluorescence, 18 h; TGF-beta stimulated, 500 pg/mL final; Potency, µM (doses to about 46.1 µM), without a hit: at the highest dose activity, negative = inhibition, usual class: inhibitors; 410,000 tested, 1.2% active; AID 588855, 2011; note: % is set by controls: 0 for no effect and ±100 for the full control effect; nearly all actives have a fitted effect of over 65% in size
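Per well, imaged GFP fluorescence of HEPG2 CAGA-GFP cells gives the signal; cells get compound, then TGF-beta (500 pg/mL final), 18 h at 37 degrees C; %Activity versus -TGF-beta and +DMSO controls.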
An asterisk follows results filed as active; [ ] = remark or other dose. Calls come from the whole dose curve; as a rule, active = well fitted curve in the direction sought with a large enough effect; inconclusive = small, poorly fitted or top-dose-only effect, or another doubt; inactive = no such curve, though single readings can be large; an effect the other way counts as inactive or inconclusive. Potency is the fitted concentration of half-maximal effect.

Screening O=c1c(-n2cncn2)c[nH]n1-c1cccc(Cl)n1 returned RORg inh -0.5%, VP16 counter 7.6%, ATXN viability inactive, HepG2 viability -5.4%, ATXN2 expr inh 23.1% and TGFb inhibitor -9.3%.
COc1ccc(-c2nc3ncccc3n2O)cc1 was read as RORg inh 23.0%, VP16 counter -2.9%, ATXN viability inactive, HepG2 viability 14.1µM*, ATXN2 expr inh 26.4% and TGFb inhibitor -4.2%.
CC(=O)Nc1nc2c(F)cccc2s1 was read as ATXN viability inconclusive, HepG2 viability -4.9%, ATXN2 expr inh -11.1% and TGFb inhibitor -10.4%.
CN1C(=O)CON=C1c1cccc2ccccc12 was read as ATXN viability inactive, HepG2 viability 9.3%, ATXN2 expr inh 14.2% and TGFb inhibitor -8.1%.
For S=C(NCCc1ccc(Cl)cc1)NCc1ccccc1 the results were RORg inh inconclusive, VP16 counter inconclusive, ATXN viability inactive, HepG2 viability -77.8%, ATXN2 expr inh -20.2% and TGFb inhibitor inconclusive.
CCOCCCNC(=S)N(Cc1ccccc1)Cc1nc2ccccc2c(=O)[nH]1 was read as RORg inh 11.2µM*, VP16 counter inconclusive, ATXN viability inactive, HepG2 viability -25.7%, ATXN2 expr inh -10.6% and TGFb inhibitor inconclusive.
For Cc1[nH]n(-c2ncc(-c3ccc(Cl)cc3)s2)c(=O)c1C(c1ccc(Cl)cc1)C(C#N)C#N (stereo not drawn) the results were RORg inh 14.1µM*, VP16 counter inconclusive, ATXN viability inactive, HepG2 viability -21.6%, ATXN2 expr inh 3.3% and TGFb inhibitor inconclusive.
CC(=O)O[C@H]1C[C@@H]2CC[C@H]3[C@H]4C[C@H]([N+]5(C)CCCCC5)[C@@H](OC(C)=O)[C@@]4(C)CC[C@@H]3[C@@]2(C)C[C@H]1[N+]1(C)CCCCC1 was read as ATXN2 expr inh 1.5%.
O=C(CC(c1ccccc1)c1cc(Br)ccc1O)NCC1(c2ccccc2)CCCC1 (stereo not drawn) was read as ATXN viability 35.5µM*, HepG2 viability -98.7%, ATXN2 expr inh inconclusive and TGFb inhibitor 17.8µM*.
Screening COc1cccc(-c2csc(N3CCN(C(=S)Nc4ccccc4)CC3)n2)c1 returned RORg inh 6.31µM*, VP16 counter inconclusive, ATXN viability inactive, HepG2 viability -3.1%, ATXN2 expr inh -4.6% and TGFb inhibitor -1.7%.
C=C1NN(C)C(=O)N1c1ccc(OC)cc1 was read as HepG2 viability -2.0% and TGFb inhibitor -2.3%.
COc1ccc(NC(=S)NCC(c2ccco2)N2CCCC2)cc1 (stereo not drawn) was read as RORg inh inconclusive, VP16 counter -6.4%, ATXN viability inactive, HepG2 viability 2.2%, ATXN2 expr inh 12.7% and TGFb inhibitor 5.6%.
For COCCNc1ccc(-c2nc(-c3ccccn3)no2)cc1[N+](=O)[O-] the results were ATXN viability inactive, HepG2 viability -2.0%, ATXN2 expr inh 27.5% and TGFb inhibitor 19.6%.
`NNC(=S)Nc1ccc(S(=O)(=O)N2CCOCC2)cc1` gave RORg inh inconclusive, VP16 counter 3.2%, ATXN viability inactive, HepG2 viability -0.4%, ATXN2 expr inh 3.6% and TGFb inhibitor 5.4%.
Screening Cc1ccc(-c2cc(C(=O)N3CCOCC3)no2)cc1 returned RORg inh 7.94µM*, VP16 counter 14.1µM*, ATXN viability inactive, HepG2 viability -4.0%, ATXN2 expr inh inconclusive and TGFb inhibitor 8.2%.
`O=C(NCCOc1ccccc1)c1ccc2c(c1)OCO2` gave RORg inh 5.01µM*, VP16 counter inconclusive, ATXN viability inactive, HepG2 viability -9.6%, ATXN2 expr inh 4.47µM* and TGFb inhibitor -19.3%.
For CCOc1ccccc1NC(=S)NCc1cccn1C the results were RORg inh 11.2µM*, VP16 counter 20µM*, ATXN viability inactive, HepG2 viability -7.6%, ATXN2 expr inh 2.7% and TGFb inhibitor 11.7%.
Screening Cc1ccc(-n2nc3c(=O)n(CCCC(=O)NCCc4ccccc4Cl)nc(C)c3c2C)cc1 returned HepG2 viability -0.3% and TGFb inhibitor inconclusive.
Screening COc1ccc(OC)c(-c2nnc3n2N=C(c2ccccc2OC)CS3)c1 returned RORg inh 32.4% and VP16 counter -9.6%.
For CC(C)C[C@H]1CN([C@@H](Cc2ccccc2)CN2CCC[C@@H]2CN2C(=O)C(=O)NC[C@@H]2Cc2ccccc2)C(=O)C(=O)N1CCc1ccccc1 the results were ATXN viability 25.1µM*, HepG2 viability -91.4%, ATXN2 expr inh inconclusive and TGFb inhibitor inconclusive.
Cc1ccc(NC(=O)CSc2nc3nccnc3c(=O)n2CCc2c[nH]c3ccccc23)cc1C was read as HepG2 viability -8.4% and TGFb inhibitor -27.0%.
CCOC(=O)c1cc(CC)sc1NC(=O)c1ccc(N2C(=O)CCC2=O)cc1 was read as RORg inh 4.8%, VP16 counter -12.2%[0.365 µM], ATXN viability inactive, HepG2 viability 3.55µM*, ATXN2 expr inh -3.3% and TGFb inhibitor -0.6%.
`CCOC(=O)CN(C)Cc1cn[nH]c1-c1ccc2cc(OC)ccc2c1` gave RORg inh inconclusive, VP16 counter 14.7%, ATXN viability inactive, HepG2 viability -0.9%, ATXN2 expr inh -11.3% and TGFb inhibitor -9.9%.
O=C(CCCN1C(=O)/C(=C/c2ccccc2Cl)SC1=S)NNC(=O)c1ccccc1 was read as RORg inh 3.16µM*, VP16 counter 7.08µM*, ATXN viability inconclusive, HepG2 viability 4.6%, ATXN2 expr inh inconclusive and TGFb inhibitor inconclusive.
COc1cccc(-c2nn(-c3ccccc3)cc2C(=O)Nc2nccs2)c1 was read as RORg inh 6.31µM*, VP16 counter 17.8µM*, ATXN viability inactive, HepG2 viability 1.8%, ATXN2 expr inh -6.4% and TGFb inhibitor -9.4%.
CC(=O)OC1CC[C@]2(C)C(CC[C@@]3(C)C2C(=O)C=C2C4C(C)C(C)CC[C@@]4(C(=O)O)CCC23C)C1(C)C (stereo partly drawn) was read as RORg inh 0.631µM* and VP16 counter -7.8%.
`Clc1ncnc2scc(-c3ccc(Br)cc3)c12` gave RORg inh 11.2µM*, VP16 counter inconclusive, ATXN viability inactive, HepG2 viability -2.4%, ATXN2 expr inh inconclusive and TGFb inhibitor 4.5%.
